The list is not random: actives were taken first. Their share in the collection is about 5.3%.
Mot1-301 SUMO: yeast Mot1-301 growth rescue at high temperature, primary screen, SUMOylation pathway inhibitor project, S. cerevisiae, ATP luminescence, 38.5C; 320,000 compounds, 1% hits; S. cerevisiae Mot1-301 growth rescue; percent above DMSO median, 100 means doubled; AID 2716, 2010; growth rescue, % at 18.8 µM;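 active = every valid replicate shows activation above 250% relative to neutral control wells; inactive = the rest, any valid replicate at or below 250%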
PfM18AAP inh: PfM18AAP inhibitors, malaria aminopeptidase, primary screen, biochemical, QFRET, recombinant enzyme; M18 aspartyl aminopeptidase (Plasmodium falciparum 3D7); H-Glu-NHMec fluorogenic cleavage; inhibition, % at 7.35 µM; 290,000 compounds, 1.2% hits;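 active = inhibition above the campaign mean inhibition over all tested compounds plus 3 SD, cut at about 28% in these data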
HIF activator: HIF pathway transcriptional activators, primary screen, cell-based, U2OS HRE-luciferase, luminescence | 300,000 compounds, 0.32% hits | U2OS HRE-luciferase reporter; normalized: DMSO 0%, desferrioxamine 100% | activation, % at 7.5 µM (by protocol) | AID 1910, 2009;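 active = mean activation of at least 10% of the iron chelator positive control signal, with at least half of replicates also reaching 10%; inconclusive = mean and replicate majority disagree about reaching 10%; inactive = mean and most replicates under 10%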
ALR H2O2 inh: inhibitors of human ALR sulfhydryl oxidase, primary screen, biochemical, H2O2 detection, HRP-luminol luminescence, single point; FAD-linked sulfhydryl oxidase ALR (Homo sapiens), P55789; purified ALR, DTT oxidation; inhibition, % (no concentration beside the values); 290,000 compounds, 3.8% hits; AID 485317, 2010;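 active = mean replicate inhibition above about 79%, with every replicate also reaching it, limit read from the data; inconclusive = only one of the two criteria met; inactive = mean below limit and not every replicate reaching it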
Target sequence (P55789 whole entry, looked up): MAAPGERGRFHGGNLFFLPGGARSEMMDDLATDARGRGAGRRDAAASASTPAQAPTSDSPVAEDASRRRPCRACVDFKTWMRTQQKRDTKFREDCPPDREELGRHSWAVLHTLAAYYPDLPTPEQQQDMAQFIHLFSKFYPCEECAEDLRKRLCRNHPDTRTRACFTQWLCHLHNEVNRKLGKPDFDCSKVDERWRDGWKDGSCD
Each line names hits and unclear results; the compound was inactive in the other large screens.

CN(CCC1CCOCC1)C(=O)CC1C(=O)NCCN1Cc1ccccc1F (configuration not stated)	none
COc1cc(O)c(C(CCN2CCCCC2)c2ccc(N(C)C)cc2)c(OC)c1 (configuration not stated)	ALR H2O2 inh 98.3 (no result: PfM18AAP inh)
Cc1ccc2nc(-c3ccc(N)cc3)sc2c1	none
Cc1ccc(-c2cc(-c3ccccc3[N+](=O)[O-])[nH]n2)c(O)c1	ALR H2O2 inh 90
CCn1c(=O)n(CC)c2cc(N3CCCC3)c(NC(=O)c3ccccc3C)cc21	ALR H2O2 inh 99
CCCCn1cnc2cc(NCc3cccc(OC)c3O)ccc21	none
O=C(NCc1ccccc1)c1c(Cl)nc(Cl)c(Cl)c1Cl	none
C(=N\Nc1nc2ccccc2[nH]1)/c1cccc2cccnc12	HIF activator 271
O=C(COC(=O)Cc1cccc(C(F)(F)F)c1)Nc1ccc2c(c1)OCCO2	none
CCCCCCN1C=C/C(=C\C=C(C#N)C#N)c2ccccc21	none
Cc1cccc(NNC(=S)Nc2c(C)cccc2C)c1	PfM18AAP inh 30
COc1cc(NC(=O)CC(C)S(=O)(=O)c2ccc3c(c2)NC(=O)CO3)cc(OC)c1OC (configuration not stated)	none
O=S(=O)(Nc1ncnc2sc3c(c12)CCC3)c1cc(F)ccc1F	ALR H2O2 inh 94
COC(=O)c1sc(-c2ccc(Cl)cc2)cc1NC(=O)/C=C/C(=O)O	ALR H2O2 inh 84
O=C(O)c1cc(NCc2cccs2)ccc1N1CCOCC1	ALR H2O2 inh 98
COc1ccc(NC(=O)CN2C(=O)CSC(C)C2=O)cc1 (configuration not stated)	none
O=c1[nH]c2ccccc2nc1Cc1ccc([N+](=O)[O-])cc1	ALR H2O2 inh 95
Cc1cc(C)cc(-n2ncc3c2CCCC3NC(=O)c2cc(C)n(C)n2)c1 (configuration not stated)	ALR H2O2 inh 84
CC(=O)c1cccc(N2C(=NC(=O)C3CC3)SC3CS(=O)(=O)CC32)c1 (configuration not stated)	none
COc1cccc(/C=N/NC(=O)c2cccs2)c1	none
CC1(C)Cc2c(c(N3CCCC3)nc3sc(C(=O)Nc4ccccc4)c(N)c23)CO1	none
COc1ccc(Nc2nc(NCCN3CCOCC3)nc(Nc3ccc(OC)cc3)n2)cc1	none
COC(=O)c1c(NC(=O)/C=C/C(=O)O)sc(C)c1-c1ccc(C)cc1	ALR H2O2 inh 98
O=S(=O)(N/N=C1\CC(c2ccccc2)Oc2ccccc21)c1ccccc1 (configuration not stated)	ALR H2O2 inh 95.7
COc1ccc2nc(C)cc(Sc3nc4ccccc4s3)c2c1	ALR H2O2 inh 99
CCCc1nc(SC2CCCC2)c2c(=O)n(C)c(=O)n(C)c2n1	ALR H2O2 inh 98 (no result: PfM18AAP inh)
CCOC(=O)N1CCN(C(=O)Cn2ncc3c2-c2ccccc2OC3)CC1	Mot1-301 SUMO 356.8
COc1ccc(NS(=O)(=O)c2ccc3nc(COc4ccc(C#N)cc4)[nH]c3c2)cc1	ALR H2O2 inh 97.9
COCCn1c(=NC(=O)c2ccc(S(=O)(=O)N3CCCc4ccccc43)cc2)sc2cc(S(C)(=O)=O)ccc21	HIF activator 105
COC(=O)c1ccc(CSc2nc3ccccc3c(=O)n2Cc2ccco2)o1	ALR H2O2 inh 94 (no result: HIF activator)
COc1ccc(N/N=C(\C=N\O)C(=O)c2ccc(OC)cc2)cc1	ALR H2O2 inh 93.1
CCOC(=O)N1CCN=C1SCc1ccc(Cl)c(Cl)c1	ALR H2O2 inh 99
CN1CCC(N(C)C(=S)NC(=O)c2cc(-c3cccc(Br)c3)nc3ccccc23)CC1	none
CCOC(=O)CSc1nnc(-c2cc(OC)c(OC)c(OC)c2)o1	none
COc1ccc(OC)c(S(=O)(=O)Nc2cccc3c(O)cccc23)c1	ALR H2O2 inh 87 (no result: PfM18AAP inh)
CCCCC1CCCOC(C(=O)NCCNCCO)(C(F)(F)F)C1 (configuration not stated)	none (no result: PfM18AAP inh)
COC(=O)CSc1nc(SCc2ccccc2Cl)nc2c1CCCC2	none
CC(C)CN(C(=O)Cn1c(Cl)nc2c1c(=O)n(C)c(=O)n2C)C1CCS(=O)(=O)C1 (configuration not stated)	none (no result: PfM18AAP inh)
COc1ccc(CNC(=O)Cn2nc([N+](=O)[O-])cc2C)cc1	none
CCn1cc(-c2ccccc2)c(C(=O)O)c1-c1ccc(OC)cc1	ALR H2O2 inh 85 (no result: PfM18AAP inh)
COCCNCCCCOc1ccc(Br)cc1C	none
Cc1ccc(S(=O)(=O)N(C)CC(=O)Nc2ccccc2N2CCCC2)cc1	ALR H2O2 inh 83 (no result: PfM18AAP inh, HIF activator)
NS(=O)(=O)c1ccc(NC(=O)COC(=O)C2CC2)cc1	none (no result: PfM18AAP inh, HIF activator)
COc1ccc(C=O)cc1CSc1ccccn1	ALR H2O2 inh 97
C=CC[C@H](CC(=O)N(CCO)Cc1ccccc1)C(=O)NCCOC(=O)[C@@H](CC=C)CC(=O)OC(C)(C)C	none (no result: PfM18AAP inh, HIF activator)
Cc1c(O)ccc2c(CN3CCN(CCO)CC3)cc(=O)oc12	ALR H2O2 inh 90 (no result: HIF activator)
Cc1ccc(-n2nc(C)c(Sc3ccccc3[N+](=O)[O-])c2N)cc1	ALR H2O2 inh 87
Cc1ccccc1C(=O)c1c[nH]c(C(=O)NCc2cccs2)c1	none
COc1cccc(NC(=O)CN(C)C(=O)c2ccccn2)c1	none (no result: PfM18AAP inh, HIF activator)
O=C(CSc1ccc2nnc(-c3cccnc3)n2n1)Nc1ccccc1C(F)(F)F	Mot1-301 SUMO 298
COc1ccc(N2CCN(CC(=O)Nc3cccc(S(=O)(=O)N4CCOCC4)c3)CC2)cc1	ALR H2O2 inh 78
COc1cccc(/C=C2\SC(=S)N(NC(=O)c3ccncc3)C2=O)c1	ALR H2O2 inh 96 (no result: Mot1-301 SUMO)
COc1ccc(NCC(O)Cn2c(C)c(C)c3ccccc32)cc1 (configuration not stated)	none (no result: ALR H2O2 inh)
COCC(=O)N(Cc1cc2cc(C)ccc2[nH]c1=O)c1ccc(C)c(C)c1	none
S=c1[nH]nc(Cc2sc(-c3ccccc3)nc2-c2ccccc2)o1	ALR H2O2 inh 98
CN(C)C(=O)CSc1nc(-c2cccs2)c(-c2cccs2)[nH]1	ALR H2O2 inh 99
CCOC(=O)CSc1ccc(S(=O)(=O)N2CCCCC2)cc1[N+](=O)[O-]	none
Nc1cc(=O)[nH]c(=O)n1CCCc1ccccc1	none (no result: ALR H2O2 inh)
COc1ccc(N2CCC(CNC(=O)Nc3cccc(OC)c3)C2)cc1 (configuration not stated)	ALR H2O2 inh 82
CCOc1ccc(NC(=O)Cn2ncc3ccccc32)cc1	none
O=c1[nH]c2ccccc2nc1Cc1ccc(Cl)cc1	none
COC(=O)c1ccc(COc2ccc(CNCc3ccc(Cl)cc3)cc2)cc1	none
Cc1ccc([N+](=O)[O-])cc1NC(=O)c1ccc(-c2ccccc2)cc1	none (no result: Mot1-301 SUMO)
Cc1cc(C(=O)CSc2nc3ccccc3o2)c(C)n1C1CC1	none
Cc1ccc(C(=O)NCC(=O)OCC(=O)Nc2cc(S(=O)(=O)N3CCOCC3)ccc2Cl)s1	none (no result: PfM18AAP inh, HIF activator)
COc1ccc(C)cc1NC(=O)CCN1CCN(c2ccccc2)CC1	ALR H2O2 inh 95
